The values that follow come from PubChem BioAssay (NCI).

Test in all cases: NCI-60 one-dose screen, 48 h (100 = growth as untreated, 0 = no growth, -100 = all killed)
In one test the test system is NCI-H23 lung. The settings on record: 10 µM unless noted.
The next test concerns NCI-H226 lung. Conditions: 10 µM unless noted.
Another test has as its system NCI-H322M lung. The settings on record: 10 µM unless noted.
For the next test, the system named is NCI-H460 lung. Conditions: 10 µM unless noted.
The test system of a further test is HOP-92 NSCLC. Conditions: 10 µM.
The next test deals with NCI-H522 lung. The settings on record: 10 µM.
A further test has as its system A549/ATCC NSCLC. The settings on record: 10 µM unless noted.
A further test deals with 786-0 renal. Conditions: 10 µM unless noted.
In a further test the test system is COLO 205 colon. Conditions: 10 µM unless noted.
Another test has as its system DU-145 prostate. Conditions: 10 µM unless noted.
Another test deals with K-562 leukemia. The settings on record: 10 µM unless noted.
In a further test the test system is MALME-3M melanoma. The settings on record: 10 µM unless noted.
Another test concerns MDA-MB-231 breast. The settings on record: 10 µM unless noted.
A further test relates to RXF 393 renal. Conditions: 10 µM unless noted.
Another test has as its system SF-268 CNS. The settings on record: 10 µM unless noted.
The subject of the next test is SF-295 CNS. Conditions: 10 µM unless noted.
The test system of another test is SF-539 CNS. Conditions: 10 µM unless noted.
The next test deals with UACC-257 melanoma. Conditions: 10 µM unless noted.
In the next test the test system is M14 melanoma. The settings on record: 10 µM unless noted.

The panel holds about 83,000 compounds, 20% with a hit somewhere; the sample as a whole holds those more often.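 Single-dose data. Exposure time 48 hours. Values below 10 considered active.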 Unmarked numbers belong to inactive results. Active and inactive are the calls of the source.

Turning to `Cc1ccc(S(=O)(=O)N/N=C2\CC3CCC2C3)cc1` (stereo not drawn), the growth is 117% with NCI-H23 lung; 96.8% with NCI-H226 lung; 99.3% in the test with NCI-H322M lung; 107% with NCI-H460 lung; 87.2% in the test with HOP-92 NSCLC; 96.7% with NCI-H522 lung. The growth was 105% in the test with A549/ATCC NSCLC; 100% in the test on 786-0 renal; 113% with COLO 205 colon; 114% in the test with DU-145 prostate; 103% with K-562 leukemia; 102% in the test with MALME-3M melanoma. The growth with MDA-MB-231 breast was 111%; in the test with RXF 393 renal, 112%; in the test on SF-268 CNS it was 113%; in the test on SF-295 CNS, 86.6%; in the test on SF-539 CNS, 97.6%; in the test with UACC-257 melanoma it was 114%. The growth with M14 melanoma is 104%.
As to `O=C(/C=C/c1cccc(O)c1)c1cccc(-n2cc(-c3ccc(Cl)cc3)[nH]c2=O)c1`, the growth was -19.5% (active) in the test on NCI-H23 lung; -48.7% (active) in the test with NCI-H226 lung; -0.035% (active) with NCI-H322M lung; -4.62% (active) in the test on NCI-H460 lung; -35.6% (active) with HOP-92 NSCLC; -48.6% (active) in the test on NCI-H522 lung. In addition, the growth is 28.3% in the test with A549/ATCC NSCLC; -74.7% (active) in the test on 786-0 renal; 42.1% in the test on COLO 205 colon; -69.8% (active) in the test on DU-145 prostate; -18.4% (active) in the test with K-562 leukemia; -36% (active) in the test on MALME-3M melanoma. Moreover, the growth in the test on MDA-MB-231 breast was -17.3% (active); in the test with RXF 393 renal it was -61.1% (active); with SF-268 CNS it was -68.3% (active); in the test with SF-295 CNS, 4.32% (active); in the test with SF-539 CNS, -89.7% (active); in the test on UACC-257 melanoma, 22.1%. Moreover, the growth in the test with M14 melanoma is -13% (active).
With `COC(=O)C(C)[C@H]1CC[C@@H]2[C@]1(C)CC=C1[C@]23C=C[C@]2(C[C@@H](OC(C)=O)CC[C@]12C)C(C(=O)OC)C3C(=O)OC` (stereo partly drawn), the growth with NCI-H23 lung was 92.3%; in the test on NCI-H226 lung, 89.8%; in the test on NCI-H322M lung, 102%; in the test with NCI-H460 lung it was 101%; in the test on HOP-92 NSCLC, 83.5%; in the test with NCI-H522 lung it was 96.8%. The growth is 91.5% with A549/ATCC NSCLC; 105% in the test on 786-0 renal; 98.8% with COLO 205 colon; 99.6% in the test on DU-145 prostate; 48.8% in the test with K-562 leukemia; 73.1% in the test on MALME-3M melanoma. The growth in the test on MDA-MB-231 breast was 89.5%; with RXF 393 renal, 102%; with SF-268 CNS it was 90.5%; in the test with SF-295 CNS, 88.4%; in the test with SF-539 CNS, 99.3%; in the test with UACC-257 melanoma, 97.5%. For the same compound, in the test with M14 melanoma, the growth is 96.5%.
Take `CCOC(=O)c1ccc2n1CCCc1cnc(NC(C)=O)nc1-2`: the growth in the test on NCI-H23 lung is 112%; with NCI-H226 lung, 82.4%; in the test with NCI-H322M lung, 110%; with NCI-H460 lung, 112%; with HOP-92 NSCLC it was 82.2%; in the test on NCI-H522 lung it was 97%. Further, the growth is 109% with A549/ATCC NSCLC; 99.4% in the test with 786-0 renal; 122% in the test on COLO 205 colon; 111% with DU-145 prostate; 102% in the test with K-562 leukemia; 110% in the test on MALME-3M melanoma. Also, the growth in the test on MDA-MB-231 breast was 106%; with RXF 393 renal it was 96.6%; in the test on SF-268 CNS, 96.2%; in the test on SF-295 CNS, 100%; in the test on SF-539 CNS, 95.1%; in the test with UACC-257 melanoma, 115%. The growth in the test with M14 melanoma is 99.9%.
Regarding `CCC(CCCN1C(=O)c2ccccc2C1=O)Nc1cc(OC)cc2cccnc12` (stereo not drawn), the growth with NCI-H23 lung is 97.6%; with NCI-H226 lung it was 107%; in the test on NCI-H322M lung, 116%; with NCI-H460 lung it was 112%; in the test on HOP-92 NSCLC, 72.4%; in the test on NCI-H522 lung, 103%. The growth was 106% with A549/ATCC NSCLC; 103% in the test with 786-0 renal; 119% in the test on COLO 205 colon; 102% in the test on DU-145 prostate; 77.2% in the test on K-562 leukemia; 142% in the test with MALME-3M melanoma. For the same compound, the growth was 93.2% in the test on MDA-MB-231 breast; -5.08% (active) with RXF 393 renal; 119% with SF-268 CNS; 111% in the test with SF-295 CNS; 93.4% in the test with SF-539 CNS; 100% in the test with UACC-257 melanoma. Besides, the growth in the test with M14 melanoma is -100% (active).
Take `COC(=O)c1ccc2[nH]c(O)c(C(=Nc3ccc(N(C)C(=O)CN4CCN(C)CC4)cc3)c3ccc(OC)cc3)c2c1`: the growth in the test on NCI-H23 lung is 28.1%; in the test on NCI-H226 lung it was 25.8%; in the test on NCI-H322M lung, 38%; in the test on NCI-H460 lung, 14.8%; in the test with HOP-92 NSCLC, 38%; in the test on NCI-H522 lung, 17.4%. Besides, the growth with A549/ATCC NSCLC was 16%; with 786-0 renal, 21.7%; in the test with COLO 205 colon, 0.878% (active); in the test with DU-145 prostate it was 21.1%; with K-562 leukemia it was 4.93% (active); in the test on MALME-3M melanoma, 6.81% (active). Further, the growth with MDA-MB-231 breast was 23.6%; with RXF 393 renal it was -24.8% (active); in the test with SF-268 CNS, 21.3%; in the test on SF-295 CNS, 37.6%; in the test on SF-539 CNS it was -0.308% (active); in the test on UACC-257 melanoma, 48.9%. Further, the growth with M14 melanoma was 14.3%.
As for `CC[C@H](Nc1ncnc2nc[nH]c12)c1nc2cccc(NCc3ccc(C(=O)NO)o3)c2c(=O)n1-c1ccccc1`, the growth is 98.1% in the test on NCI-H23 lung; 109% in the test with NCI-H226 lung; 97.4% in the test with NCI-H322M lung; 111% with NCI-H460 lung; 82.6% in the test with HOP-92 NSCLC; 76.7% in the test with NCI-H522 lung. In addition, the growth was 102% in the test on A549/ATCC NSCLC; 94.1% in the test with 786-0 renal; 115% in the test with COLO 205 colon; 101% in the test with DU-145 prostate; 102% with K-562 leukemia; 77.1% with MALME-3M melanoma. The growth in the test on MDA-MB-231 breast is 113%; with RXF 393 renal it was 110%; in the test with SF-268 CNS, 84.1%; in the test with SF-295 CNS it was 102%; with SF-539 CNS, 100%; in the test on UACC-257 melanoma, 102%. In addition, the growth with M14 melanoma is 103%.
